# Results as given in the supplement of paper PMC8728848.
# This is one part of a sample in which the strongest signals are shown more often than they occur.
# B1: CLEC-1 (Homo sapiens), Q9NZH3 (protein)
# chain: MQAKYSSTRDMLDDDGDTTMSLHSQASATTRHPEPRRTEHRAPSSTWRPVALTLLTLCLVLLIGLAAWGLLFFQYYQLSNTGQDTISQMEERLGNTSQELQSLQVQNIKLAGSLQHVAEKLCRELYNKAGAHRCSPCTEQWKWHGDNCYQFYKDSKSWEDCKYFCLSENSTMLKINKQEDLEFAASQSYSEFFYSYWTGLLRPDSGKAWLWMDGTPFTSELFHIIIDVTSPRSRDCVAILNGMIFSKDCKELKRCVCERRAGMVKPESLHVPPETLGEGD
# B2: DC-ASPGR (Homo sapiens), CLC10_HUMAN (protein)
# chain: LDQNSKFQRDLVTLRTDFSNFTSNTVAEIQALTSQGSSLEETIASLKAEVEGFKQERQAVHSEMLLRVQQLVQDLKKLTCQVATLNNNASTEGTCCPVNWVEHQDSCYWFSHSGMSWAEAEKYCQLKNAHLVVINSREEQNFVQKYLGSAYTWMGLSDPEGAWKWVDGTDYATGFQNWKPGQPDDWQGHGLGGGEDCAHFHPDGRWNDDVCQRPYHWVCEAGLGQTSQESHVEPKSCDKTHTCPPCPAPELLGGPSVFLFPPKPKDTLMISRTPEVTCVVVDVSHEDPEVKFNWYVDGVEVHNAKTKPREEQFNSTYRVVSVLTVLHQDWLNGKEYKCKVSNKGLPSSIEKTISKAKGQPREPQVYTLPPSQEEMTKNQVSLTCLVKGFYPSDIAVEWESNGQPENNYKTTPPVLDSDGSFFLYSRLTVDKSRWQEGNVFSCSVMHEALHNHYTQK
# Assays:
# Assay in all cases: glycan array binding signal (z-score within array); higher = stronger binding
# Settings in all cases: glycan notation: IUPAC condensed, linker removed
# [1] = biological target: Fuc(a1-2)Gal(b1-3)GlcNAc(b1-2)Man(a1-3)[Fuc(a1-2)Gal(b1-3)GlcNAc(b1-2)Man(a1-6)]Man(b1-4)GlcNAc(b1-4)GlcNAc
# Outline: (§1)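 Glycan array data were curated from 3228 arrays in the Consortium for Functional Glycomics database and kept only where the protein sequence was available. Glycan names were converted to IUPAC-condensed notation, and columns mapping to the same glycan were averaged. The binding signal is a within-array Z-score, averaged across arrays of the same protein sequence at different concentrations or buffers and across linkers. Negative Z-scores can be read as non-binding.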
# [2] = biological target: Fuc(a1-2)[Gal(a1-4)]Gal(b1-4)GlcNAc
# Outline: as §1
# [3] = biological target: Fuc(a1-3)[Gal(b1-4)]GlcNAc(b1-4)Gal(b1-4)[Fuc(a1-3)]GlcNAc(b1-4)Gal(b1-4)[Fuc(a1-3)]GlcNAc
# Outline: as §1
# [4] = biological target: Gal(a1-3)Gal
# Outline: as §1
# [5] = biological target: Gal(a1-3)Gal(b1-3)GlcNAc(b1-2)Man(a1-3)[Gal(a1-3)Gal(b1-3)GlcNAc(b1-2)Man(a1-6)]Man(b1-4)GlcNAc(b1-4)GlcNAc
# Outline: as §1
# [6] = biological target: Gal(a1-4)Gal(b1-4)GlcNAc(b1-2)Man(a1-3)[Gal(a1-4)Gal(b1-4)GlcNAc(b1-2)Man(a1-6)]Man(b1-4)GlcNAc(b1-4)GlcNAc
# Outline: as §1
# [7] = biological target: Gal(b1-2)Gal
# Outline: as §1
# [8] = biological target: Gal(b1-3)[GlcNAc(b1-6)]GalNAc
# Outline: as §1
# [9] = biological target: Gal(b1-4)GlcNAc(b1-2)Man(a1-3)Man(b1-4)GlcNAc(b1-4)GlcNAc
# Outline: as §1
# [10] = biological target: Gal(b1-4)GlcNAc(b1-2)Man(a1-3)[Gal(b1-4)GlcNAc(b1-2)Man(a1-6)]Man(b1-4)GlcNAc(b1-4)GlcNAc
# Outline: as §1
# [11] = biological target: Gal(b1-4)GlcNAc(b1-2)Man(a1-3)[GlcNAc(b1-2)Man(a1-6)]Man(b1-4)GlcNAc(b1-4)GlcNAc
# Outline: as §1
# [12] = biological target: Gal(b1-4)GlcNAc(b1-2)Man(a1-3)[Man(a1-6)]Man(b1-4)GlcNAc(b1-4)GlcNAc
# Outline: as §1
# [13] = biological target: Gal(b1-4)GlcNAc(b1-3)GalNAc
# Outline: as §1
# [14] = biological target: Gal3S(b1-3)GalNAc
# Outline: as §1
# [15] = biological target: Gal3S6S(b1-4)GlcNAc6S
# Outline: as §1
# [16] = biological target: Gal6S(b1-4)GlcNAc6S
# Outline: as §1
# [17] = biological target: GalNAc(a1-3)Gal
# Outline: as §1
# [18] = biological target: GlcNAc(a1-4)Gal(b1-3)GlcNAc
# Outline: as §1
# [19] = biological target: GlcNAc(a1-4)Gal(b1-4)GalNAc
# Outline: as §1
# [20] = biological target: GlcNAc(a1-4)Gal(b1-4)GlcNAc
# Outline: as §1
# [21] = biological target: GlcNAc(a1-6)Gal(b1-4)GlcNAc
# Outline: as §1
# [22] = biological target: Man(a1-3)[Man(a1-6)]Man(a1-6)[Man(a1-2)Man(a1-3)]Man(b1-4)GlcNAc(b1-4)GlcNAc
# Outline: as §1
# [23] = biological target: Neu5Ac(a2-3)Gal(b1-4)GlcNAc(b1-6)[Neu5Ac(a2-3)Gal(b1-3)]GalNAc
# Outline: as §1
# [24] = biological target: Neu5Ac(a2-3)Gal(b1-4)[Fuc(a1-3)]GlcNAc(b1-3)GalNAc
# Outline: as §1
# [25] = biological target: Neu5Ac(a2-3)Gal6S(b1-4)GlcNAc
# Outline: as §1
# [26] = biological target: Neu5Ac(a2-3)GalNAc
# Outline: as §1
# [27] = biological target: Neu5Ac(a2-6)Gal(b1-4)GlcNAc(b1-3)Gal(b1-4)GlcNAc(b1-3)Gal(b1-4)GlcNAc
# Outline: as §1
# [28] = biological target: Neu5Ac(b1-6)GalNAc
# Outline: as §1
# [29] = biological target: Neu5Gc(a2-6)GalNAc
# Outline: as §1
# [30] = biological target: Fuc(a1-2)Gal(b1-4)Glc
# Outline: as §1
# [31] = biological target: Fuc(a1-2)Gal(b1-4)GlcNAc
# Outline: as §1
# [32] = biological target: Fuc(a1-2)Gal(b1-4)GlcNAc6S
# Outline: as §1
# [33] = biological target: Fuc(a1-2)[Gal(a1-3)]Gal
# Outline: as §1
# [34] = biological target: Fuc(a1-2)[Gal(a1-3)]Gal(b1-4)Glc
# Outline: as §1
# [35] = biological target: Fuc(a1-2)[Gal(a1-3)]Gal(b1-4)GlcNAc(b1-2)Man(a1-3)[Fuc(a1-2)[Gal(a1-3)]Gal(b1-4)GlcNAc(b1-2)Man(a1-6)]Man(b1-4)GlcNAc(b1-4)GlcNAc
# Outline: as §1
# [36] = biological target: Fuc(a1-2)[GalNAc(b1-3)]Gal
# Outline: as §1
# [37] = biological target: Fuc(a1-3)GlcNAc
# Outline: as §1
# [38] = biological target: Fuc(a1-3)[Gal(b1-4)]GlcNAc
# Outline: as §1
# [39] = biological target: Fuc(a1-3)[GalNAc(b1-4)]GlcNAc
# Outline: as §1
# [40] = biological target: Fuc(b1-3)GlcNAc
# Outline: as §1
# [41] = biological target: Gal(a1-2)Gal
# Outline: as §1
# [42] = biological target: Gal(b1-3)[Fuc(a1-4)]GlcNAc(b1-2)Man(a1-3)[Gal(b1-3)[Fuc(a1-4)]GlcNAc(b1-2)Man(a1-6)]Man(b1-4)GlcNAc(b1-4)[Fuc(a1-6)]GlcNAc
# Outline: as §1
# [43] = biological target: Gal(b1-4)GlcNAc(b1-3)Gal(b1-4)[Fuc(a1-3)]GlcNAc(b1-3)Gal(b1-4)[Fuc(a1-3)]GlcNAc
# Outline: as §1
# [44] = biological target: Gal(b1-4)GlcNAc(b1-6)Gal(b1-4)GlcNAc(b1-6)GalNAc
# Outline: as §1
# [45] = biological target: Gal(b1-4)GlcNAc(b1-6)GalNAc
# Outline: as §1
# [46] = biological target: Gal(b1-4)GlcNAc(b1-6)[Gal(b1-3)]GalNAc
# Outline: as §1
# [47] = biological target: GalNAc(b1-4)GlcNAc
# Outline: as §1
# [48] = biological target: Glc(a1-4)Glc
# Outline: as §1
# [49] = biological target: Glc(b1-4)Glc
# Outline: as §1
# [50] = biological target: GlcA(b1-3)Gal
# Outline: as §1
# [51] = biological target: GlcNAc(a1-4)Gal(b1-4)GlcNAc(b1-3)Gal(b1-4)GlcNAc
# Outline: as §1
# [52] = biological target: GlcNAc(b1-3)GalNAc
# Outline: as §1
# [53] = biological target: GlcNAc(b1-6)GalNAc
# Outline: as §1
# [54] = biological target: Neu5Ac(a2-6)Gal(b1-4)GlcNAc
# Outline: as §1
# [55] = biological target: Neu5Ac(a2-8)Neu5Ac(a2-8)Neu5Ac(a2-3)Gal(b1-4)Glc
# Outline: as §1
# [56] = biological target: Neu5Ac9Ac(a2-3)Gal(b1-4)GlcNAc
# Outline: as §1
binder,measurement,setting,value
B1,glycan array binding signal (z-score),[1],6.09
same,glycan array binding signal (z-score),[2],-0.046
same,glycan array binding signal (z-score),[3],0.063
same,glycan array binding signal (z-score),[4],-0.376
same,glycan array binding signal (z-score),[5],3.16
same,glycan array binding signal (z-score),[6],5.92
same,glycan array binding signal (z-score),[7],-0.482
same,glycan array binding signal (z-score),[8],-0.033
same,glycan array binding signal (z-score),[9],1.79
same,glycan array binding signal (z-score),[10],0.112
same,glycan array binding signal (z-score),[11],-0.583
same,glycan array binding signal (z-score),[12],11
same,glycan array binding signal (z-score),[13],-0.261
same,glycan array binding signal (z-score),[14],-0.341
same,glycan array binding signal (z-score),[15],3.17
same,glycan array binding signal (z-score),[16],0.66
same,glycan array binding signal (z-score),[17],-0.34
same,glycan array binding signal (z-score),[18],-0.516
same,glycan array binding signal (z-score),[19],-0.035
same,glycan array binding signal (z-score),[20],2.86
same,glycan array binding signal (z-score),[21],2.11
same,glycan array binding signal (z-score),[22],0.433
same,glycan array binding signal (z-score),[23],-0.142
same,glycan array binding signal (z-score),[24],2.82
same,glycan array binding signal (z-score),[25],-0.086
same,glycan array binding signal (z-score),[26],-0.178
same,glycan array binding signal (z-score),[27],-0.43
same,glycan array binding signal (z-score),[28],-0.392
same,glycan array binding signal (z-score),[29],-0.297
B2,glycan array binding signal (z-score),[1],-0.074
same,glycan array binding signal (z-score),[30],-0.082
same,glycan array binding signal (z-score),[31],-0.165
same,glycan array binding signal (z-score),[32],-0.177
same,glycan array binding signal (z-score),[33],-0.287
same,glycan array binding signal (z-score),[34],-0.303
same,glycan array binding signal (z-score),[35],-0.297
same,glycan array binding signal (z-score),[36],3.91
same,glycan array binding signal (z-score),[37],-0.256
same,glycan array binding signal (z-score),[38],-0.246
same,glycan array binding signal (z-score),[39],2.36
same,glycan array binding signal (z-score),[40],-0.235
same,glycan array binding signal (z-score),[41],-0.14
same,glycan array binding signal (z-score),[42],-0.15
same,glycan array binding signal (z-score),[43],-0.197
same,glycan array binding signal (z-score),[44],-0.298
same,glycan array binding signal (z-score),[45],3.86
same,glycan array binding signal (z-score),[46],-0.173
same,glycan array binding signal (z-score),[14],-0.146
same,glycan array binding signal (z-score),[15],-0.248
same,glycan array binding signal (z-score),[47],2.66
same,glycan array binding signal (z-score),[48],5.49
same,glycan array binding signal (z-score),[49],-0.27
same,glycan array binding signal (z-score),[50],-0.276
same,glycan array binding signal (z-score),[51],-0.092
same,glycan array binding signal (z-score),[52],-0.27
same,glycan array binding signal (z-score),[53],4.28
same,glycan array binding signal (z-score),[25],-0.179
same,glycan array binding signal (z-score),[54],-0.236
same,glycan array binding signal (z-score),[55],-0.244
same,glycan array binding signal (z-score),[56],-0.099
